In PubChem BioAssay AID1159580 (chemical genetic matrix, 2015):
About 2,000 (36%) of roughly 5,500 compounds were called active. Not shown: some 18% with an inconclusive outcome. Cut-off read from the data, not from the text of the source: active = normalized growth mostly below about 0.91 (no sharp cut-off); inconclusive = no clear call, values can overlap the other calls; inactive = mostly above about 0.92. The list shows a part of the results.

Assay: chemical genetic growth profiling, strain panel (AID 1159580);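 note: tested at 20 µM; growth read once vehicle control cultures reached saturation at 30 °C; 1 = growth at the plate median or of vehicle wells; lower values mean less growth of the strain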
Conditions: S. cerevisiae deletion strains, growth OD

Measured: normalized growth

Cc1ccc(N=CN(C)C=Nc2ccc(C)cc2C)c(C)c1
inactive: locus YAL021C, strain ccr4, active compounds read low 0.944 | locus YAL026C, strain drs2, active compounds read low 0.962 | locus YAL030W, strain snc1, active compounds read low 0.984 | locus YBL061C, strain skt5, active compounds read low 0.986 | locus YBR009C, strain hhf1, active compounds read low 0.926 | locus YBR023C, strain chs3, active compounds read low 1 | locus YBR171W, strain sec66, active compounds read low 0.971 | locus YBR231C, strain swc5, active compounds read low 1 | locus YBR279W, strain paf1, active compounds read low 0.983 | locus YCL011C, strain gbp2, active compounds read low 0.965 | locus YCL016C, strain dcc1, active compounds read low 0.971 | locus YCL061C, strain MRC1, active compounds read low 0.952 | locus YCL069W, strain vba3, active compounds read low 0.979 | locus YCR088W, strain abp1, active compounds read low 0.99 | locus YDL005C, strain med2, active compounds read low 0.987 | locus YDL040C, strain nat1, active compounds read low 0.987 | locus YDR001C, strain nth1, active compounds read low 0.979 | locus YDR069C, strain doa4, active compounds read low 0.969 | locus YDR137W, strain rgp1, active compounds read low 0.981 | locus YDR159W, strain sac3, active compounds read low 0.974 | locus YDR195W, strain ref2 1.03 | locus YDR297W, strain sur2, active compounds read low 0.977 | locus YDR334W, strain swr1, active compounds read low 0.987 | locus YDR335W, strain msn5, active compounds read low 0.966 | locus YDR392W, strain spt3, active compounds read low 0.925 | locus YEL003W, strain gim4, active compounds read low 0.957 | locus YEL037C, strain rad23, active compounds read low 0.98 | locus YEL061C, strain CIN8 (second series), active compounds read low 0.986 | locus YER015W, strain faa2, active compounds read low 0.972 | locus YER016W, strain bim1, active compounds read low 0.975 | locus YER111C, strain swi4, active compounds read low 0.955 | locus YER155C, strain BEM2 (second series), active compounds read low 1.01 | locus YFR010W, strain ubp6, active compounds read low 0.987 | locus YGL167C, strain pmr1, active compounds read low 0.98 | locus YGL173C, strain kem1, active compounds read low 0.962 | locus YGL227W, strain vid30, active compounds read low 0.988 | locus YGL240W, strain doc1, active compounds read low 0.969 | locus YGL253W, strain hxk2, active compounds read low 0.979 | locus YHR013C, strain ard1, active compounds read low 0.943 | locus YHR027C, strain rpn1, active compounds read low 0.975 | locus YHR030C, strain SLT2, active compounds read low 0.999 | locus YHR079C, strain IRE1, active compounds read low 1.01 | locus YHR142W, strain chs7, active compounds read low 0.957 | locus YJL092W, strain hpr5, active compounds read low 0.978 | locus YJL095W, strain BCK1 (second series), active compounds read low 0.978 | locus YJL095W, strain BCK1, active compounds read low 0.962 | locus YJL115W, strain asf1, active compounds read low 0.966 | locus YJL129C, strain trk1, active compounds read low 0.976 | locus YJL154C, strain vps35, active compounds read low 0.987 | locus YJL164C, strain tpk1, active compounds read low 0.97 | locus YJL166W, strain qcr8, active compounds read low 0.974 | locus YJR066W, strain TOR1, active compounds read low 0.962 | locus YKL160W, strain elf1, active compounds read low 0.989 | locus YKR026C, strain gcn3, active compounds read low 0.989 | locus YKR091W, strain srl3, active compounds read low 0.983 | locus YLL001W, strain dnm1, active compounds read low 0.998 | locus YLL026W, active compounds read low 0.996 | locus YLL041C, strain sdh2, active compounds read low 0.98 | locus YLR027C, strain aat2, active compounds read low 0.98 | locus YLR113W, strain HOG1, active compounds read low 0.988 | locus YLR221C, strain rsa3, active compounds read low 0.941 | locus YLR258W, strain gsy2, active compounds read low 0.98 | locus YLR262C, strain YPT6 (second series), active compounds read low 0.962 | locus YLR320W, strain mms22, active compounds read low 0.969 | locus YLR342W, strain FKS1, active compounds read low 0.985 | locus YLR357W, strain rsc2, active compounds read low 0.898 | locus YLR370C, strain arc18, active compounds read low 0.985 | locus YLR384C, strain iki3, active compounds read low 0.993 | locus YML120C, strain ndi1, active compounds read low 0.975 | locus YMR058W, strain fet3, active compounds read low 0.972 | locus YMR125W, strain sto1, active compounds read low 1 | locus YMR129W, active compounds read low 0.97 | locus YMR205C, strain PFK2, active compounds read low 0.998 | locus YMR231W, strain pep5, active compounds read low 0.995 | locus YNL071W, strain lat1, active compounds read low 0.978 | locus YNL183C, strain NPR1, active compounds read low 0.976 | locus YNL209W, strain ssb2, active compounds read low 0.978 | locus YNL248C, strain rpa49, active compounds read low 0.905 | locus YNL322C, strain KRE1 (second series), active compounds read low 0.967 | locus YNR049C, strain mso1, active compounds read low 0.948 | locus YOR001W, strain rrp6, active compounds read low 0.984 | locus YOR070C, strain gyp1, active compounds read low 0.975 | locus YOR080W, strain dia2, active compounds read low 0.973 | locus YOR083W, strain WHI5, active compounds read low 0.983 | locus YOR106W, strain vam3, active compounds read low 0.95 | locus YOR231W, strain MKK1, active compounds read low 0.994 | locus YOR265W, strain rbl2, active compounds read low 0.991 | locus YOR270C, strain vph1, active compounds read low 0.837 | locus YOR290C, strain snf2, active compounds read low 0.949 | locus YPL051W, strain arl3, active compounds read low 0.965 | locus YPL078C, strain atp4, active compounds read low 0.97 | locus YPL106C, strain sse1, active compounds read low 0.948 | locus YPL240C, strain hsp82, active compounds read low 0.994 | locus YPL256C, strain CLN2, active compounds read low 1.01
